MOR-DOR ag = agonists of OPRM1-OPRD1 heterodimerization, primary screen, cell-based, luminescence. Mu-type opioid receptor (Homo sapiens) + Delta-type opioid receptor (Homo sapiens), …. AID 504326, 2011. 0.3% of 340,000 active. activation, % at 9.3 µM. cells; in the data active means activation above about 18%;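 further: 0% = vehicle-treated cells and 100% = reference agonist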
HTR5A ag = HTR5A agonists in luminescence cell assay, primary screen, counter-screen for OPRM1-OPRD1 heterodimer agonist project, full-deck HTS; activation, % at 9.3 µM; 5-hydroxytryptamine receptor 5A (Homo sapiens), P47898; cell-based; AID 504692, 2011; 0.61% of 340,000 active; in the data active means activation mostly above about 9.5%, no sharp cut-off; inactive means mostly below about 7.6%;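 further: 0% = cells with vehicle only and 100% = reference agonist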
Target sequence (P47898 whole entry, looked up): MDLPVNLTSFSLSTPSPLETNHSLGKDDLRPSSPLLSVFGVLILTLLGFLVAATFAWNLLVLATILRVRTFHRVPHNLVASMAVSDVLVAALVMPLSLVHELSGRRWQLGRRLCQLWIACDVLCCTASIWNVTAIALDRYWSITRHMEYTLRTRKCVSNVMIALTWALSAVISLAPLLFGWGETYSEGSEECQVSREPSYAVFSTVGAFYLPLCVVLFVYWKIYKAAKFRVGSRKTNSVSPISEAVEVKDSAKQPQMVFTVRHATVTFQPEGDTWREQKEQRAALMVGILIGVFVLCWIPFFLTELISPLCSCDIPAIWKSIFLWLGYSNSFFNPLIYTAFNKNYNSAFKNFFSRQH
HTR5A inv ctr = HTR5A inverse agonists in luminescence cell assay, primary screen, counter-screen for OPRM1-OPRD1 heterodimer inverse agonist project, full-deck HTS. 5-hydroxytryptamine receptor 5A (Homo sapiens), P47898. HTR5A cell line, inverse agonism. inhibition, % at 9.3 µM. 0.083% of 340,000 active; in the data active means inhibition mostly above about 23%, no sharp cut-off; inactive means mostly below about 18%;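 further: 0% = cells with DMSO and 100% = no-cell wells with DMSO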
MOR-DOR inv ag-1 = inverse agonists of MOR-DOR heterodimerization, primary screen, cell-based, luminescence; Mu-type opioid receptor (Homo sapiens) + Delta-type opioid receptor (Homo sapiens), …; AID 504357, 2011; 0.21% of 340,000 active; cell-based MOR-DOR heterodimer luminescence, inverse agonism; inhibition, % at 9.3 µM; in the data active means inhibition above about 22%, passing the limit was not always enough;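 further: 0% = cells with DMSO and 100% = wells without cells with DMSO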
MOR-DOR inv ag-2 = inverse agonists of MOR-DOR heterodimerization, counter-screen for HTR5A inverse agonist project, cell-based, luminescence; inhibition, % at 9.3 µM; 190 tested, under 10 active; shares compounds with HTR5A inv ctr; U2OS counter-screen cells, complementation luminescence;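 further: 0% = cells with DMSO and 100% = wells without cells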
HTR5A inv confrm = HTR5A inverse agonists, retest of hits, confirmation, cell-based, luminescence. shares compounds with HTR5A inv ctr. 190 tested, under 10 active. HTR5A-expressing cells, inverse agonism. inhibition, % at 9.3 µM;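 further: 0% = cells with DMSO and 100% = no cells with DMSO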
Numbers without * were called inactive; i = inactive; / = not tested or not shown. This is a sample that favours compounds with a hit; in the whole collection about 1.1% have one here. Unless noted, how the calls were made is not given here.

SMILES | MOR-DOR ag | HTR5A ag | HTR5A inv ctr | MOR-DOR inv ag-1 | MOR-DOR inv ag-2 | HTR5A inv confrm
CCc1c(C)sc(NC(=O)C2CC(c3c(F)cccc3Cl)=NO2)c1C#N (stereo not given) | 2.4 | -8.8 | 33.0* | -11.9 | -46.6 | -8.0
COc1cc(/C=C2\SC(=S)N(NC(=O)c3ccccc3OC)C2=O)ccc1O | -6.0 | -9.2 | 32.8* | 27.9 | -14.3 | 31.9
COc1cc(/C=C/C(=O)c2ccc(O)cc2)ccc1OCC#N | -2.9 | -14.1 | 48.0* | 16.2 | -20.2 | 0.3
COc1ccc(Cl)cc1NC(=O)Nc1cnccn1 | -0.5 | -15.9 | 40.6* | 2.0 | -51.5 | -3.2
COCCNC(=O)CSc1c2c(nc3ccc(Cl)cc13)CCCC2 | -1.0 | -3.6 | 42.8* | 7.0 | i | 2.2
Cc1ccc(-c2cc(C(F)F)n3ncc(C(=O)Nc4ccc(S(=O)(=O)Nc5ccccc5C)cc4)c3n2)cc1 | -2.5 | 1.9 | 8.5 | 11.3 | / | /
Cc1ccsc1/C=C/c1ccc2cccc(O)c2n1 | 2.8 | -11.7 | 32.1* | -12.2 | -84.1 | 20.9
Cc1sc(NC(=O)CSc2nnc(COc3ccccc3)n2C)c(C#N)c1C | 13.5 | 3.2 | -8.5 | -82.0 | / | /
COc1ccc(CC(=O)N(C)CC(=O)Nc2c(C)cccc2C)cc1S(=O)(=O)N1CCOCC1 | 0.4 | -10.0 | 27.7* | -1.6 | 80.6* | -3.1
Oc1cccc2ccc(/C=C/c3ccccc3Br)nc12 | -4.9 | -16.9 | 61.8* | 25.0 | 19.6 | 51.3*
NC(=O)c1nn(CC(=O)Nc2ccc3c(c2)OCO3)cc1[N+](=O)[O-] | -1.6 | 1.1 | -3.0 | 8.1 | / | /
Cc1noc(/C=C/c2ccco2)c1S(=O)(=O)N1CCC(C(=O)NCc2ccco2)CC1 | -3.0 | -9.8 | 27.0* | 13.3 | -9.1 | -7.6
CC1=C(C(=O)OCCC(C)C)C(c2ccc3c(c2)OCO3)NC(=O)N1 (stereo not given) | -0.7 | 3.2 | -11.9 | 3.0 | / | /
O=C1/C(=C/c2ccccc2)N=C(N2CCOCC2)N1c1cccc(Cl)c1 | -1.2 | 2.1 | 33.2* | 6.5 | -23.6 | 3.6
Cc1nc2c(nc1C)C(=O)c1ccccc1C2=O | -2.0 | 0.6 | -2.1 | 8.7 | / | /
CC(C)Cc1ccc(CN2CCCC(NC(=O)CCN3CCOCC3)C2)cc1 (stereo not given) | -1.5 | 3.1 | 7.7 | 8.3 | / | /
O=[N+]([O-])c1ccc(O)c(N=Cc2sc3ccccc3c2O)c1 | -2.6 | -0.8 | 46.1* | 14.0 | -7.0 | 19.0
O=C1/C(=C\c2ccc(O)c(O)c2)SC(=S)N1Cc1ccccc1 | -0.2 | -8.2 | 29.5* | 0.8 | -9.3 | 27.1
O=C(CCN1C(=O)c2cccc([N+](=O)[O-])c2C1=O)NC1CCCCCC1 | -1.1 | 2.0 | -8.3 | 5.9 | / | /
Cc1nn(CC(=O)NC2(C)CCS(=O)(=O)C2)c(C)c1S(=O)(=O)N(C)C (stereo not given) | -3.1 | 4.7 | -11.8 | 12.1 | / | /
Cn1c(=O)n(C)c2cc(C(=O)O)ccc21 | 0.1 | -0.2 | 12.7 | -0.3 | / | /
N#Cc1nc(Nc2cc(F)cc(F)c2)c2ncn(CC(F)F)c2n1 | 4.6 | 4.0 | -11.7 | -26.8 | / | /
C(=N\Nc1nc(Nc2ccccc2)nc(Nc2ccccc2)n1)/c1cccnc1 | 2.8 | -3.6 | 8.2 | -13.8 | / | /
C[C@H](CO)N1C[C@H](C)[C@@H](CN(C)S(=O)(=O)c2cn(C)cn2)Oc2ccc(NC(=O)Cn3cnnn3)cc2C1=O | -0.3 | 3.3 | -30.4 | 2.0 | / | /
CN1CCCN(C(=O)c2c(F)cccc2Cl)CC1 | -3.5 | -1.2 | 4.1 | 16.9 | / | /
SMILES | MOR-DOR ag | HTR5A ag | HTR5A inv ctr | MOR-DOR inv ag-1 | MOR-DOR inv ag-2 | HTR5A inv confrm
Cn1nc(OCCOc2ccccc2)ccc1=O | -2.4 | -16.4 | 39.8* | 11.8 | -25.0 | -1.0
NNc1nc(Nc2ccccc2)nc(N2CCCCC2)n1 | 3.6 | -9.4 | 34.5* | -20.9 | -23.6 | -156.8
CSc1ccc(/C=C/c2ccc3cccc(O)c3n2)cc1 | 2.4 | -8.8 | 23.6* | -12.2 | -21.0 | 16.7
C=CCN(c1ccccc1)S(=O)(=O)c1cccc(C(=O)NCC2CCCO2)c1 (stereo not given) | -2.2 | 2.4 | -24.8 | 11.4 | / | /
Cc1nn(Cc2ccccc2Cl)c2sc(C(=O)Nc3nccs3)cc12 | 4.7 | 6.1 | -18.3 | -31.5 | / | /
CCOc1cc(/C=C2/SC(=S)N(CC3CCCO3)C2=O)ccc1O (stereo not given) | -4.6 | -11.1 | 30.6* | 21.3 | -46.0 | 24.9
CC(=O)c1ccc(OCCCC(=O)NCC(c2ccco2)N(C)C)cc1 (stereo not given) | -2.8 | 3.7 | -11.3 | 14.4 | / | /
COc1cc(C(=O)Nc2ccc(NC(=O)c3ccccc3Cl)nc2)cc(OC)c1OC | 1.4 | 9.4 | -11.1 | -8.7 | / | /
O=Cc1[nH]c2ccccc2c1N(C(=O)CCl)c1ccc([N+](=O)[O-])cc1 | -3.5 | 2.3 | 5.8 | 18.2 | / | /
COc1ccc(S(=O)(=O)Nc2cccc3c2O[C@H](CN(C)S(=O)(=O)c2ccc(F)cc2)[C@H](C)CN([C@H](C)CO)C3=O)cc1 | -0.9 | -0.9 | 39.0* | 5.2 | -11.3 | 12.4
Cn1cnc(S(=O)(=O)N2CCN(c3cccc(Cl)c3)CC2)c1 | -1.4 | 1.4 | 37.8* | 7.4 | -14.8 | -193.3
Cc1nonc1CN(C)C(=O)c1cc(COc2ccc(F)cc2Cl)on1 | -0.2 | 1.6 | 41.2* | 1.2 | -83.7 | 18.3
Cc1cccc(NC(=O)CNC(=O)c2cccs2)n1 | -0.6 | -11.4 | 30.9* | 3.0 | -454.2 | 0.2
COc1cc(/C=C2/SC(=S)N(c3c(C)n(C)n(-c4ccccc4)c3=O)C2=O)ccc1O | -6.9 | -12.3 | 27.6* | 32.7 | -4.3 | 5.7
COc1ccccc1OCC(=O)/C=C1/N(C)c2ccccc2C1(C)C | 2.8 | -4.9 | 12.2 | -13.4 | / | /
COc1ccc(OCC(=O)N/N=C(\C)CC(=O)Nc2cccc([N+](=O)[O-])c2)cc1 | -3.0 | -6.2 | 15.3 | 15.5 | / | /
O=c1c(/C=N/N2CCOCC2)c(C(F)(F)F)[nH]n1-c1ccccc1 | -2.9 | 2.6 | -13.5 | 18.0 | / | /
CCCN1/C(=C2/SC(=S)N(CC)C2=O)C=Cc2ccccc21 | -2.4 | -2.6 | 2.2 | 13.6 | / | /
COc1ccc2c(=O)c(-c3cnn(-c4ccccc4)c3)c(C)oc2c1 | 1.3 | 3.3 | -15.9 | -7.9 | / | /
CC(C)C(NC(=O)c1ccc(C(C)(C)C)cc1)C(=O)NCCc1ccccn1 (stereo not given) | 0.8 | 1.3 | -3.6 | -4.3 | / | /
COc1cc(/C=C2/SC(=S)N(Cc3ccccc3)C2=O)ccc1O | -2.2 | -8.3 | 30.5* | 10.6 | -43.0 | 35.7
CCCOc1ccc(CNC(=O)C2CCN(c3nnc(N4CCCC4=O)s3)CC2)cc1 | 0.6 | -2.3 | -5.2 | -3.1 | / | /
c1ccc(-c2csc(Nc3ncccn3)n2)cc1 | 4.0 | 5.2 | 1.5 | -20.4 | / | /
